From the supplement of paper PMC12636033
± gives the standard deviation of the averaged measurements. Over roughly 33,000 sequences, “E-score (rank enrichment, -0.5 to 0.5)” has its median near -0.0043; the highest 2% begin near 0.24. The sample as a whole holds a higher share of the highest values than the screen did.

The sequences below were run on 2Sp-muMax20 (muMax20 with two 2,6-bis(methyl)pyridine Cys staples) (assay: PBM 8-mer E-score (E-score (rank enrichment, -0.5 to 0.5)); higher = stronger preferential binding).
Experimental: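 Protein binding microarray (universal PBM chip covering all 10-mers in fixed probe flanks) with chemically synthesized human Max(13-93) bHLH-LZ analogs (not full-length Max) bearing noncanonical residues (hArg, Tha, Aib, Nle at 65) and aromatic Cys staples. Read-out per 8-mer (and its reverse complement): E-score (rank-based enrichment, -0.5 to 0.5) and Z-score of median probe intensity.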

Sequence	PBM 8-mer E-score
ATGACAAC	0.0122 ± 0.037
TGCCCAAA	-0.0856 ± 0.086
ACTGGCTC	-0.126 ± 0.031
ATCGTAAT	0.238 ± 0.0064
ATATCAGC	0.0631 ± 0.073
GTAATATA	0.255 ± 0.07
GACTAGAA	0.177 ± 0.023
CTACCCTC	0.0414 ± 0.062
CGTATACC	-0.132 ± 0.077
ATTAGTCC	0.0528 ± 0.12
GAAATGCA	0.135 ± 0.11
ATTTGCCA	-0.024 ± 0.041
ACTGTGCC	0.0364 ± 0.042
ACTATGAC	0.0953 ± 0.0015
CCAGTATC	-0.0909 ± 0.022
CATGTTTA	0.24 ± 0.056
GTGGTAAA	-0.0637 ± 0.0084
AGTTGCAG	0.122 ± 0.058
AATGATAC	0.193 ± 0.13
ACACCAGA	-0.0516 ± 0.0077
ATAATTCG	0.221 ± 0.06
CCCCGCCA	0.246 ± 0.071

Sequence	PBM 8-mer E-score
GAGCTTAC	0.0525 ± 0.066
GAATGTGA	0.00134 ± 0.14
ATGTTAAC	0.322 ± 0.023
ACCAGTAC	-0.126 ± 0.045
GGTATACA	0.145 ± 0.029
ATTACATA	0.0685 ± 0.037
AATCACAG	-0.0564 ± 0.011
CCGTGGTA	-0.156 ± 0.15
GCCAGTCC	-0.152 ± 0.14
TGATATAA	0.232 ± 0.064
CGTATACA	0.0425 ± 0.12
TATACAAA	0.256 ± 0.065
AGGATCAC	0.0434 ± 0.0027
CTAGTATA	0.219 ± 0.023
ACCCCAGG	-0.135 ± 0.03
ATGCATGG	0.13 ± 0.055
ATATATTA	0.264 ± 0.012
GGTGATCA	0.0137 ± 0.0046
CCCACCTC	-0.0411 ± 0.14
AGATTGCA	0.0232 ± 0.053
CGGCATGC	0.154 ± 0.053
GCTTTGCA	-0.0268 ± 0.02

Sequence	PBM 8-mer E-score
ATAAATAT	0.263 ± 0.021
ATGCGTAG	0.259 ± 0.071
TTAAATAA	0.171 ± 0.051
GACTAACA	0.0143 ± 0.0082
AATATGGC	0.302 ± 0.044
ATTCAGAC	-0.0466 ± 0.061
GTGCGCAA	-0.0392 ± 0.038
ACCGCCCC	0.132 ± 0.0083
ACCACATC	-0.0798 ± 0.011
ACGTGTCA	0.139 ± 0.031
ATGCTTTA	0.138 ± 0.081
GATAGGGC	0.081 ± 0.019
AATCAGGA	0.0255 ± 0.037
CCATGTGC	0.114 ± 0.025
AATCCAGA	0.124 ± 0.08
GCGCGCAA	0.184 ± 0.057
AAAAGGCG	0.0426 ± 0.024
CCTTCACA	0.256 ± 0.018
AATTCCCC	0.123 ± 0.015
AACATAAC	0.278 ± 0.052
ATAACTAA	0.174 ± 0.018
GATTAATC	-0.0645 ± 0.077

Sequence	PBM 8-mer E-score
ATCACATA	0.187 ± 0.0085
ATGCGTCG	-0.0304 ± 0.0076
AGTGCATG	0.0577 ± 0.061
ACATAGGA	0.102 ± 0.044
CATATAAA	0.323 ± 0.008
AGGGCGGC	-0.0202 ± 0.17
AACGTGCC	0.0275 ± 0.036
AAGTCGAC	0.0839 ± 0.081
AATAAAAA	0.258 ± 0.0034
CCGTGCTC	-0.119 ± 0.14
GGTCGGGA	-0.25 ± 0.0058
CCACATAA	0.0944 ± 0.027
TATCGACA	-0.0261 ± 0.032
GACCTGCC	-0.149 ± 0.014
CCGTGTTA	0.0643 ± 0.04
GAAATCAA	0.0712 ± 0.019
CACGTGGG	0.436 ± 0.0081
ACCATGTC	0.0986 ± 0.05
AGGAGGGA	0.000855 ± 0.036
ACACACAA	0.0759 ± 0.063
